# Measurements published in PubChem BioAssay.
# The source made the active and inactive calls.
# Tests used:
# [1] = test system: PRMT1 (protein arginine N-methyltransferase 1); experiment: small molecules binding arginine methyltransferase PRMT1 – biochemical, small-molecule microarray, 635 nm fluorescence, primary screen (AID 1088); settings: higher = more signal;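 further: binding of Prmt1 protein to compounds spotted on small-molecule microarray slides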
# [2] = growth effects on S. cerevisiae YJM789 – YJM789 clinical isolate, OD600, 24 h, basal, primary screen (AID 1089); settings: higher = more signal, called active from +8 up or from −8 down;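 further: growth of clinical yeast isolate S. cerevisiae YJM 789 seeded 1000 cells per well; test concentration not given here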
# [3] = S. pombe growth modifiers, basal conditions – strain 972, OD600, 24 h, no modulator, primary screen (AID 1090);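 further: basal condition with compound alone and no growth modifier present; test concentration not given here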; settings: S. pombe 972 growth, higher = more signal, called active from +8 up or from −8 down
# [4] = budding yeast growth modifiers under rapamycin – strain BY4716, OD600, 96 h, primary screen (AID 1091); further: test concentration not given here; settings: S. cerevisiae BY4716 + rapamycin, higher = more signal, called active from +8 up or from −8 down
# [5] = molecular target: Torsin-1A-interacting protein 2 (Homo sapiens) (UniProt Q8NFQ8); experiment: small molecules binding lysate-expressed LULL1 – cell lysate, human LULL1 lysate, 635/667 nm fluorescence, primary screen (AID 1092); settings: small-molecule microarray, hLULL1 lysate binding, 635 nm fluorescence; higher = more signal;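 further: probe is lysate of COS7 cells overexpressing human LULL1; score merges per-feature 667 nm fluorescence with signal-to-noise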
# Chain of Torsin-1A-interacting protein 2 (Homo sapiens) (Q8NFQ8 whole entry, looked up): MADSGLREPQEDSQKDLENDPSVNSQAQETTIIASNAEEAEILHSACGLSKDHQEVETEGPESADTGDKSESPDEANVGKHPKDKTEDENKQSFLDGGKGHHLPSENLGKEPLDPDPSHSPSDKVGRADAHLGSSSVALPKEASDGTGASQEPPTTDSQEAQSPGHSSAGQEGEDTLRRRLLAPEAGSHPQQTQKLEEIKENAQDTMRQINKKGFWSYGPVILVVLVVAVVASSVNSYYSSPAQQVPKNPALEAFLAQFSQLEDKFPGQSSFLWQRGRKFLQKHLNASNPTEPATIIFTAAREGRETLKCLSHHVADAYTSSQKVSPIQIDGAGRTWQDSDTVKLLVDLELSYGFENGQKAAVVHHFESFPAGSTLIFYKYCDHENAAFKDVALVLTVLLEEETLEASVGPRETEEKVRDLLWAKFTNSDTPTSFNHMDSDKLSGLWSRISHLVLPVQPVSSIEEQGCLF
# [6] = optical density change of DRC41 E. coli – strain DRC41, OD650, 24 h, E. coli filamentation project, primary screen (AID 1093);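 further: MC1000 strain lacking acrAB efflux and sulA so SOS filamentation is blocked; test concentration not given here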; settings: E. coli DRC41 growth, higher = more signal, called active from +8 up or from −8 down
# [7] = probe aLefty2 binding to arrayed compounds – biochemical, biotinylated probe, 635/667 nm fluorescence, primary screen (AID 1094); settings: small-molecule microarray, higher = more signal;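 further: score merges spot fluorescence near 667 nm with spot signal-to-noise ratio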
# [8] = test system: Noggin (protein binding on small-molecule microarray); experiment: small molecules binding Noggin protein – biochemical, 635/667 nm fluorescence, primary screen (AID 1095); settings: 635 nm fluorescence, higher = more signal;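 further: score merges 667 nm feature fluorescence with signal to noise over triplicate slides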
# [9] = molecular target: Neurogenic locus notch homolog protein 3 (Homo sapiens) (UniProt Q9UM47); experiment: small molecules binding NOTCH3 protein – biochemical, 635/667 nm fluorescence, primary screen (AID 1096); settings: small-molecule microarray, 635 nm fluorescence, higher = more signal
# Chain of Neurogenic locus notch homolog protein 3 (Homo sapiens) (Q9UM47 whole entry, looked up): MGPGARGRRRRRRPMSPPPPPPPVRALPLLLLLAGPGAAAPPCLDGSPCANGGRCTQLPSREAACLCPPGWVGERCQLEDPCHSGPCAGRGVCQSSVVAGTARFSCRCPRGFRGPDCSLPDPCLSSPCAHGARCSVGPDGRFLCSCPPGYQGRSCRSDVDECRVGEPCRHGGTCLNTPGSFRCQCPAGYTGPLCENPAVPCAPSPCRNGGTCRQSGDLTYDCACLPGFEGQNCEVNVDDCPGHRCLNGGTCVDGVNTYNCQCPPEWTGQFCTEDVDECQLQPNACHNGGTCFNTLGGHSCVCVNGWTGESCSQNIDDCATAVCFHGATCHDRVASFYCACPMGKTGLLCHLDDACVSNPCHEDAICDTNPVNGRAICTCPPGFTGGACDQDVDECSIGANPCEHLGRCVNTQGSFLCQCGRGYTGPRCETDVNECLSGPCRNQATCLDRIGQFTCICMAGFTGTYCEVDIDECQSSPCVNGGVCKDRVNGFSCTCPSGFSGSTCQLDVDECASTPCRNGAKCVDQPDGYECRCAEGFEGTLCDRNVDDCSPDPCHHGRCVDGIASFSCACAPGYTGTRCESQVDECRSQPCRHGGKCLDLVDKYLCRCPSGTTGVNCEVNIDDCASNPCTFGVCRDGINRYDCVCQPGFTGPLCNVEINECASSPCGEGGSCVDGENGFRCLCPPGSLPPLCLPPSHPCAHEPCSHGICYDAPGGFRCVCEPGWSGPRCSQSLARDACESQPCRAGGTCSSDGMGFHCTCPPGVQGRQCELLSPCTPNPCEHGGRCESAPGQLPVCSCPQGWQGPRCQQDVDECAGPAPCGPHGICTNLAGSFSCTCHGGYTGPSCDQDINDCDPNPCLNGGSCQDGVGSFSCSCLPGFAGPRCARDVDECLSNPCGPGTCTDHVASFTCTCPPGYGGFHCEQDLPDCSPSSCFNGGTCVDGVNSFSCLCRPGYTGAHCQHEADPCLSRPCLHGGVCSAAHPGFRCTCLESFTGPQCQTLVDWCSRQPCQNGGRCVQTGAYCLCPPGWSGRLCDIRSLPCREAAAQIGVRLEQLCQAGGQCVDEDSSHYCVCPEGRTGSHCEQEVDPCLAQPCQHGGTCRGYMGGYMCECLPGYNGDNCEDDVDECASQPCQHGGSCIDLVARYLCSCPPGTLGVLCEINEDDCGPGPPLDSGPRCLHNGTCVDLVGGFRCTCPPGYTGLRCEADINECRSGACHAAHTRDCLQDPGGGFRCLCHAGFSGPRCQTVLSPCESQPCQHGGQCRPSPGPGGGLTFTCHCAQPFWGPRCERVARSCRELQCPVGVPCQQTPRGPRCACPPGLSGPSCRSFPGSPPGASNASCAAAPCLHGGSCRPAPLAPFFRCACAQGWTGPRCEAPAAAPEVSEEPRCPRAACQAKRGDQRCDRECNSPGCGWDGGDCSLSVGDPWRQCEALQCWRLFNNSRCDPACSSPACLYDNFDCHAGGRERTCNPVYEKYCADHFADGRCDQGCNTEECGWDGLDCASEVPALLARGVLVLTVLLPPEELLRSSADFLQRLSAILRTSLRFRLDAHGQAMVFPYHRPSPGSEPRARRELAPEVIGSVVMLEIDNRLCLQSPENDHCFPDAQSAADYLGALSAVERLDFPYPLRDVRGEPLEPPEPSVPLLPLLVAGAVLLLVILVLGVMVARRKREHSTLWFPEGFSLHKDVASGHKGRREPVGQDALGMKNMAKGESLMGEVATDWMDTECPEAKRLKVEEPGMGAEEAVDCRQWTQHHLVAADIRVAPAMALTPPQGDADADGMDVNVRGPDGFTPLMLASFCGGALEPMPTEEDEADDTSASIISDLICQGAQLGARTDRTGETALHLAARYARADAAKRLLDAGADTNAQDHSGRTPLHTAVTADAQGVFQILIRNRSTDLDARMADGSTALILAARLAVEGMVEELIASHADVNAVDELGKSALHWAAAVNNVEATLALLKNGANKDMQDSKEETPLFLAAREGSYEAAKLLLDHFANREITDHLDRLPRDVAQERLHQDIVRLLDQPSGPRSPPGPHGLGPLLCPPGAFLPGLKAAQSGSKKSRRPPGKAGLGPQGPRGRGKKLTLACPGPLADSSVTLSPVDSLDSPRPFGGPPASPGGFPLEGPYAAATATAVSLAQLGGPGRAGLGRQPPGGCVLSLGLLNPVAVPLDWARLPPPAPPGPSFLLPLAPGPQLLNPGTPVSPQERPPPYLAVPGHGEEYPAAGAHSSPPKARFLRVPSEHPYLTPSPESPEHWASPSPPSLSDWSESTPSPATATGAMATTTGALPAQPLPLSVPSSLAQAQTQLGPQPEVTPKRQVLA
# [10] = probe aEGFR binding to arrayed compounds – biochemical, biotinylated probe, 635/667 nm fluorescence, primary screen (AID 1097); settings: small-molecule microarray, higher = more signal;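 further: probe is a biotinylated anti-EGFR antibody binding compounds printed on slides; score combines fluorescence near 667 nm and signal to noise of each spot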
# [11] = test system: Plasmodium falciparum Sir2 (PF13_0152, Sir2A); experiment: Plasmodium falciparum Sir2A binding compounds – biochemical, small-molecule microarray, 635 nm fluorescence, primary screen (AID 1098); settings: fluorescence 635 nm, higher = more signal;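 further: score merges spot fluorescence intensity with its signal-to-noise ratio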
# [12] = probe aDKK1 binding to arrayed compounds – biochemical, biotinylated probe, 635/667 nm fluorescence, primary screen (AID 1099); settings: small-molecule microarray, higher = more signal;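 further: score merges 667nm spot fluorescence with signal to noise across triplicate slides; reference of the scale not given here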
# [13] = probe aCHRDL2 binding to arrayed compounds – biochemical, biotinylated probe, 635/667 nm fluorescence, primary screen (AID 1100); settings: small-molecule microarray, higher = more signal
# [14] = change in splice reporter luminescence, either direction, cell-based, HEK293, spliceosome inhibition project, primary screen (AID 1101); settings: HEK293 splicing luciferase reporter, 24 h, higher = more signal, called active from +8 up or from −8 down;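 further: HEK293 cells carrying a splicing-competent luciferase reporter gene; test concentration not given here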
# [15] = molecular target: Fibroblast growth factor 10 (Homo sapiens) (UniProt O15520); experiment: compounds binding fibroblast growth factor 10 – biochemical, small-molecule microarray, 635 nm fluorescence, primary screen (AID 1102); settings: FGF10 binding, fluorescence 635 nm, higher = more signal
# Chain of Fibroblast growth factor 10 (Homo sapiens) (O15520 whole entry, looked up): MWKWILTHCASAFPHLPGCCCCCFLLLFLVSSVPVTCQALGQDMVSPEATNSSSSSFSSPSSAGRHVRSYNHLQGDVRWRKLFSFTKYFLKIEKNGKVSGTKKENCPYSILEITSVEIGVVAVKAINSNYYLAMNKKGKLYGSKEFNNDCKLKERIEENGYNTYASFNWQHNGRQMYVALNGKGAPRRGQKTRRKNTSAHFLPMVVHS
# [16] = test system: glycogen synthase kinase-3 (GSK3A per assay name; protocol says GSK3B); experiment: compounds binding glycogen synthase kinase-3 – biochemical, small-molecule microarray, 635 nm fluorescence, GSK3A, primary screen (AID 1103); settings: fluorescence 635 nm, higher = more signal; further: the record names both GSK3A and GSK3B
# [17] = molecular target: Epidermal growth factor receptor (Homo sapiens) (UniProt P00533); experiment: compounds binding epidermal growth factor receptor – biochemical, small-molecule microarray, 635 nm fluorescence, primary screen (AID 1104); settings: EGFR binding, higher = more signal;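 further: score merges 667 nm emission intensity with spot signal to noise over triplicate slides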
# Chain of Epidermal growth factor receptor (Homo sapiens) (P00533 whole entry, looked up): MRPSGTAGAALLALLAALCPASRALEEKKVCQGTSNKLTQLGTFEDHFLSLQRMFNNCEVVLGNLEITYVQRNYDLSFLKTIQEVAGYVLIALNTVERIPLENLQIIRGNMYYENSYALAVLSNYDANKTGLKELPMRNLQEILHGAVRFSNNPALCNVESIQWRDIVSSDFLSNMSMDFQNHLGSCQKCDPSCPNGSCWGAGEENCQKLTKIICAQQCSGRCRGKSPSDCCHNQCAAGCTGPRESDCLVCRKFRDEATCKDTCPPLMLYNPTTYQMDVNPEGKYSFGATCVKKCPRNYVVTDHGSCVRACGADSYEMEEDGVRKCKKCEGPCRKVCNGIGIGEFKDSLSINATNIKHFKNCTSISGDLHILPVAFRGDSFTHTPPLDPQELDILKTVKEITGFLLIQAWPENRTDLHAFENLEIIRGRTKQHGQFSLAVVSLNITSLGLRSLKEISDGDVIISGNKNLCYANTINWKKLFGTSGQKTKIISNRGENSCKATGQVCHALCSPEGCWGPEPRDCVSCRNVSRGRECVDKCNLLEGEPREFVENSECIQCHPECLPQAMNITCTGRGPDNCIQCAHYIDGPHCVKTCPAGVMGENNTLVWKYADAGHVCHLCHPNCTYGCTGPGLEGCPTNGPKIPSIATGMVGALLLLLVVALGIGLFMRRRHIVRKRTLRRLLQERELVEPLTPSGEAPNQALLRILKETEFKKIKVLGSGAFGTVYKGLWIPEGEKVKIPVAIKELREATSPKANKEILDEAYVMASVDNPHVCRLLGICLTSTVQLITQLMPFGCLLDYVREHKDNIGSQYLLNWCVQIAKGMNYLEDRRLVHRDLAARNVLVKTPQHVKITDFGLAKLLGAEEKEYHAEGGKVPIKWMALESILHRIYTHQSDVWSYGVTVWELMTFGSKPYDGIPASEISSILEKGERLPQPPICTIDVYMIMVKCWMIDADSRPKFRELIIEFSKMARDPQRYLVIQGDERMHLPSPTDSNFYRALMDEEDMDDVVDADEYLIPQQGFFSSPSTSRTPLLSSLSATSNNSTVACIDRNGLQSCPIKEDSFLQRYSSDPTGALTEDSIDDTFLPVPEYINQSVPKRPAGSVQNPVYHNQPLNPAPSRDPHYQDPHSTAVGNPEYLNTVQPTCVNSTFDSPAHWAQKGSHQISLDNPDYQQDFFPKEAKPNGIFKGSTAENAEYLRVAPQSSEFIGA
# [18] = molecular target: Follistatin-related protein 3 (Homo sapiens) (UniProt O95633); experiment: compounds binding follistatin-related protein 3 – biochemical, small-molecule microarray, 635 nm fluorescence, primary screen (AID 1105); settings: FSTL3 binding, higher = more signal;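 further: score merges emission near 667 nm and signal to noise per printed spot across three slides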
# Chain of Follistatin-related protein 3 (Homo sapiens) (O95633 whole entry, looked up): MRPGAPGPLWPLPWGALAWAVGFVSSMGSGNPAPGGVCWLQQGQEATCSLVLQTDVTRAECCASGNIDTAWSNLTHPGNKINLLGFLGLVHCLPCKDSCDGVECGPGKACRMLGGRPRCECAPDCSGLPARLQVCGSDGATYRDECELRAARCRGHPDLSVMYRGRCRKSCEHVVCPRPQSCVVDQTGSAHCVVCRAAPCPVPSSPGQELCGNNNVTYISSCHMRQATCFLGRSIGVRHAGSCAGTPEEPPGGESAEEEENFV
# [19] = molecular target: Dickkopf-related protein 1 (Homo sapiens) (UniProt O94907); experiment: small molecules binding DKK1 protein – biochemical, small-molecule microarray, 635 nm fluorescence scan, primary screen (AID 1106); settings: higher = more signal;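 further: score merges emission near 667 nm with signal to noise over three replicate slides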
# Chain of Dickkopf-related protein 1 (Homo sapiens) (O94907 whole entry, looked up): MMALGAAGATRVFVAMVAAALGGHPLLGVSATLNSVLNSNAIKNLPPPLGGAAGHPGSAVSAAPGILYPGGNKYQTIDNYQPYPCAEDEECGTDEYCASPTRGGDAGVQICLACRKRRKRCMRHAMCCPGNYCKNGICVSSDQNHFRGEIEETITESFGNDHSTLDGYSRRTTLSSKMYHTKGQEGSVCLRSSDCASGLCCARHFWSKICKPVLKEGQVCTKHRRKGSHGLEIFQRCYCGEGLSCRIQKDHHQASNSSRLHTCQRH
# [20] = test system: Inhibin beta A chain (activin A); experiment: small molecules binding activin A – biochemical, small-molecule microarray, 635 nm fluorescence scan, primary screen (AID 1107); settings: INHBA, higher = more signal;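 further: mouse activin A protein probed at 4.33 µg/mL on printed slides; score merges bound-protein fluorescence near 667 nm with spot signal-to-noise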
SMILES,composite z-score [1],z-score [2],z-score [3],z-score [4],composite z-score [5],z-score [6],composite z-score [7],composite z-score [8],composite z-score [9],composite z-score [10],composite z-score [11],composite z-score [12],composite z-score [13],z-score [14],composite z-score [15],composite z-score [16],composite z-score [17],composite z-score [18],composite z-score [19],composite z-score [20]
COCCOC(=O)N1C(=O)[C@@]2(c3cc(C#CCC(C(=O)OC)C(=O)OC)ccc31)[C@H](c1ccc(O)cc1)N1[C@H](c3ccccc3)[C@H](c3ccccc3)OC(=O)[C@H]1[C@@H]2C(=O)N1CCc2cc(OC)c(OC)cc2C1,1.54,0.344 (inactive),-1.01 (inactive),0.157 (inactive),2.56,0.794 (inactive),-0.103,1.12,0.8,0.0353,1.21,-0.149,0.131,0.0333 (inactive),1.09,1.08,0.294,0.728,0.384,0.0348
CO[C@H]1O[C@H](CO)[C@@H](OC(=O)CCc2ccccc2)[C@@H]2OC(=O)[C@@H](Cc3ccc4ccccc4c3)C/C=C/C[C@H](Cc3ccc4ccccc4c3)C(=O)O[C@@H]12,0.505,-2.4 (inactive),-2.22 (inactive),11.7 (active),0.784,0.149 (inactive),-0.138,-0.701,-1.26,-0.206,1.08,-0.653,0.46,-0.779 (inactive),-0.361,-0.346,-0.691,0.0223,-1.19,0.499
O=C1NC(=O)C2C1C=CC(C(O)C(c1ccccc1)c1ccccc1)N2Nc1ccccn1 (stereo not given),0.72,0.583 (inactive),1.44 (inactive),-0.968 (inactive),1.27,-0.519 (inactive),0.673,-0.0976,0.0943,0.389,0.737,1.25,1.15,0.864 (inactive),0.909,-0.145,0.457,0.503,0.593,1.32
COC(=O)[C@]1(Cc2ccccc2N=[N+]=[N-])N=C(c2ccc(OCCCO)cc2)O[C@@H]1c1ccccc1CN=[N+]=[N-],1.56,-0.141 (inactive),0.708 (inactive),36.8 (active),2.25,-0.763 (inactive),0.021,1.23,0.963,0.0258,0.843,2.44,1.13,2.71 (inactive),0.975,0.712,0.0466,0.315,0.236,1.1
